Calls of active or inactive are those of the source.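 How the source made its calls: active means fitted half-maximal concentration AC50 at or below ten times the highest valid tested dose, with signal falling as DNA is displaced (actives reach about 34 µM in these data); inconclusive means flat fit at moderate signal loss, or poor fit quality; inactive means the rest, including signal rising instead of falling.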
Test: acridine orange-DNA binding displacement – biochemical, fluorescence polarization, cherry-picked samples, set 2, artefact control for KSHV LANA DNA-binding inhibitor project, dose response (AID 504727)
Conditions: series mostly up to 35 µM

AC50, active:
COc1ccc(C2C(C(=O)c3cccs3)=C(O)C(=O)N2c2nnc(C)s2)cc1OC (stereo not drawn) 21.6 µM
O=C1/C(=C/c2ccco2)Oc2c1ccc(O)c2CN1CCCCC1 18.9 µM
Cn1c(=O)c(N)c2c3c(c(Br)ccc31)C(=O)c1ccccc1-2 2.99 µM
c1ccc2[nH]c3cc4ncnc4cc3nc2c1 11.7 µM
COc1ccc(C2C(C(=O)c3cccs3)=C(O)C(=O)N2c2nncs2)cc1 (stereo not drawn) 3.42 µM
Nc1ccc2cc3[nH]c4cc(N)ccc4c3nc2c1 1.48 µM

AC50, inactive:
NNC(=O)C1C(O)CCC2CN3CCc4c([nH]c5ccccc45)C3CC21 (stereo not drawn)
Cc1ccc(C)c(OCC(=O)N(Cc2nnc(-c3ccccc3Cl)o2)C2CC2)c1
COc1ccc(C2(CNC(=O)CCC(=O)O)CCCC2)cc1OC
CCOC(=O)c1ccccc1Nc1cc(C)nc2nc(C)nn12
CCN(C(=O)COC(=O)c1ccc([N+](=O)[O-])o1)C1CCCCC1
Oc1ccccc1C=Nc1ccccc1-c1nc2ccccc2[nH]1
O=C(CCN1C(=O)/C(=C/c2ccco2)SC1=S)Nc1ccc(C(=O)O)c(O)c1
O=C(c1coc(=O)c(Br)c1)N1CCCc2ccccc21
COc1ccc(C2c3ccc(O)cc3Oc3ncn(CCCO)c(=N)c32)cc1OC (stereo not drawn)
C=CCn1c(C)cc(-c2csc(NC(=O)CCc3nc4ccccc4c(=O)[nH]3)n2)c1C
Cn1c2ccccc2c2cnn(CC(=O)Nc3cccc(F)c3)c(=O)c21
CC1CC(C)(C)NC(=S)N1CC(=O)N(C)Cc1ccccc1 (stereo not drawn)
Cc1cc(=O)c2c([nH]1)c(C)cc1[nH]c(C)c(C)c12
Cc1noc(C)c1CSCC(=O)Nc1nc2c(F)cc(F)cc2s1
Cc1ccc(NC(=O)CN2C(=O)N/C(=C/c3cc(C)n(-c4ccc(C(=O)O)cc4)c3C)C2=O)cc1
Cc1c(N)cc(S(=O)(=O)O)cc1NC(=O)c1cccc([N+](=O)[O-])c1
N#C/C(=C\c1ccc(-c2ccccc2[N+](=O)[O-])o1)C(N)=O
NC(=O)C1=NOC(CNc2ncc(C(F)(F)F)cc2Cl)C1 (stereo not drawn)
CCn1c(=O)c(C(=O)NCCN2CCCCC2)c(O)c2ccccc21
COc1ccc(NC(=O)Cc2nnc(SCC(=O)Nc3nccs3)n2C)cc1
Cc1cccc(COc2ccc(/C=N/NC(=O)c3nnn(-c4nonc4N)c3COc3ccc(F)cc3)cc2)c1
CCN(C(=O)COC(=O)CNS(=O)(=O)c1ccc(SC)c([N+](=O)[O-])c1)C1CCCCC1
Cc1nn(Cc2c(F)c(F)c(F)c(F)c2F)c(C)c1NC(=O)c1ccnn1C
O=C(NC1(O)C(=O)c2ccccc2C1=O)c1c(Cl)cccc1Cl
O=C(O)C1Nc2c(O)cc(Cl)c([N+](=O)[O-])c2C2C=CCC12 (stereo not drawn)
Cc1cc(NC(=O)CCC(=O)N(CCC(C)C)C(C(=O)NC2CCCC2)c2cccnc2)no1 (stereo not drawn)
O=C1C(=Cc2ccco2)CCC1=Cc1ccco1
O=S(=O)(O)c1cc(O)c2cc(Nc3ccccc3)ccc2c1
O=C(OCc1ccccc1)N1C=CC2CC1c1c(Cl)cccc12 (stereo not drawn)
Cn1c(=O)oc2cc(S(=O)(=O)CCC(=O)N3CCN(c4ccccc4F)CC3)ccc21
CCOC(=O)c1ccc[n+](CC(=O)c2ccc(OC)cc2)c1
CCCCn1c(N)c(N(CCOC)C(=O)c2cc(C)oc2C)c(=O)[nH]c1=O

Reference: PubChem BioAssay AID504727 (Broad Institute, 2011)
